Calls of active or inactive are those of the source. Unless noted, no rule for the calls is given here.
Assays:
[1] = tested on: Wnt5a (protein binding on small-molecule microarray); experiment: small molecules binding Wnt5a protein – biophysical, small-molecule microarray, 635/667 nm fluorescence, primary screen (AID 1142); conditions: 635 nm fluorescence, higher = more signal;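 also: fluorescence read at 667 nm with signal to noise per printed feature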
[2] = ATP-based viability of Huh7 replicon cells – cell-based, CellTiter-Glo luminescence, basal, 48 h, cytotoxicity control for HCV replication inhibitor project, primary screen (AID 1143); conditions: higher = more signal, called active from +8 up or from −8 down;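 also: Huh7 hepatoma cells carrying a hepatitis C replication reporter with no stimulus; test concentration not given here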
[3] = Pseudomonas biofilm growth suppression – PAO1 strain, BacTiter-Glo luminescence, LB-PBS, primary screen (AID 1144); conditions: P. aeruginosa PAO1 biofilm, 12 h, higher = more signal
[4] = basal CRE-LacZ reporter activity in PC12 – cell-based, unstimulated, primary screen (AID 1145); conditions: no forskolin, luminescence, 4.5 h, higher = more signal, called active from +8 up or from −8 down
[5] = forskolin-driven CRE-LacZ activity in PC12 – cell-based, CRE-LacZ reporter, forskolin-stimulated, primary screen (AID 1146); conditions: luminescence, 4.5 h, higher = more signal, called active from +8 up or from −8 down;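 also: PC12 cells with 6xCRE LacZ reporter stimulated by forskolin 10 µM; beta-galactosidase reporter signal reflecting CREB driven transcription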
[6] = target: Streptavidin (Streptomyces avidinii) (UniProt P22629); experiment: compounds binding control protein streptavidin – biophysical, small-molecule microarray, 635/667 nm fluorescence, artefact control for SMM compound annotation, primary screen (AID 1147); conditions: higher = more signal;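 also: signal reflects streptavidin binding to arrayed compounds as a control protein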
[7] = probe aInhba binding on compound microarray – biochemical, small-molecule microarray, 635/667 nm fluorescence, primary screen (AID 1148); conditions: higher = more signal;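 also: score merges 667nm spot fluorescence with signal-to-noise for antibody binding to printed compounds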
[8] = target: Torsin-1A (Homo sapiens) (UniProt O14656); experiment: TOR1A wild-type binding on microarray – cell lysate, small-molecule microarray, lysate, 635/667 nm, primary screen (AID 1149); conditions: COS7 hTOR1A-WT lysate, 635 nm fluorescence, higher = more signal
[9] = target: Torsin-1A (Homo sapiens) (UniProt O14656); experiment: torsin A mutant lysate binding on microarrays – cell lysate, small-molecule microarray, COS7 lysate, 635/667 nm fluorescence, primary screen (AID 1150); conditions: COS7 hTOR1A mutant lysate, 635 nm fluorescence, higher = more signal;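 also: score pools 667 nm emission and signal to noise measuring lysate protein binding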
[10] = tested on: Sonic hedgehog protein (Shh); experiment: Sonic hedgehog microarray binding compounds – biochemical, small-molecule microarray, 635/667 nm fluorescence, primary screen (AID 1151); conditions: 635 nm fluorescence, higher = more signal;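 also: Shh protein binding to compounds spotted on small-molecule microarray slides; score combines spot fluorescence intensity with signal-to-noise across triplicate slides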

Sequence of Streptavidin (Streptomyces avidinii) (P22629 whole entry, looked up): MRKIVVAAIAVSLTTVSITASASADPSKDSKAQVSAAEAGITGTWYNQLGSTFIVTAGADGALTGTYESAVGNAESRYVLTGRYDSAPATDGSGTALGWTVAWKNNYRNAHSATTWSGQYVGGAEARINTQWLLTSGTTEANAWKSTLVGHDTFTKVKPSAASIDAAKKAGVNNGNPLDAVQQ
Sequence of Torsin-1A (Homo sapiens) (O14656 whole entry, looked up): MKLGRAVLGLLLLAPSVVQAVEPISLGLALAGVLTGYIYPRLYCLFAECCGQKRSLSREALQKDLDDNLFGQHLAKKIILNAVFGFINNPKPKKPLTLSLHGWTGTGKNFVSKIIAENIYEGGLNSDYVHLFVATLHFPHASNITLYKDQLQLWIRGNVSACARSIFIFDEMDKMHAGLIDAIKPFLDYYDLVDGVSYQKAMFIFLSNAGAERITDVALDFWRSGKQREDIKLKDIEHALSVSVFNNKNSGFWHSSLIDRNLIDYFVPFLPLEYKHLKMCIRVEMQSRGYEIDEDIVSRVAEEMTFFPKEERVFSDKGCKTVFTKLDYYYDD

| SMILES | composite z-score [1] | z-score [2] | z-score [3] | z-score [4] | z-score [5] | composite z-score [6] | composite z-score [7] | composite z-score [8] | composite z-score [9] | composite z-score [10] |
| --- | --- | --- | --- | --- | --- | --- | --- | --- | --- | --- |
| COCCCN1C(=O)[C@@]2(Cc3ccccc31)c1ccccc1C(=O)N(Cc1ccccc1C(F)(F)F)[C@H]2c1ccc(CO)cc1 | 0.16 | 0.287 (inactive) | -0.169 (inactive) | -0.581 (inactive) | 0.255 (inactive) | 0.147 | 0.331 | -0.0888 | -0.0875 | 0.498 |
| C=CCOC(=O)[C@H]1[C@@H]2C(=O)O[C@@H](c3ccccc3)[C@@H](c3ccccc3)N2[C@@H](c2ccc(OCCOC(=O)[C@H]3C[C@H]4C(=O)N5CCC[C@H]5C(=O)N4[C@H]3c3ccc(O)cc3)cc2)[C@]12C(=O)Nc1ccc(I)cc12 | 1.61 | -2.04 (inactive) | 1.03 (inactive) | 0.0043 (inactive) | 0.803 (inactive) | 1.93 | 1.3 | 2.59 | 2.65 | 2.04 |
| COc1cc(CO)cc(I)c1O[C@H]1C=C(C(=O)NCCO)C[C@@H](N(CCN2CCOCC2)C(=O)C2CCOC2)[C@@H]1O (stereo not given in full) | -0.31 | -0.846 (inactive) | 0.367 (inactive) | 0.495 (inactive) | -1.45 (inactive) | -0.512 | -0.0195 | 0.055 | 0.399 | 0.309 |
| CC(C)[C@@H](CO)NC(=O)[C@H]1[C@@H](c2ccccc2)N(c2ccccc2)O[C@@H]1C | -0.106 | -0.206 (inactive) | -0.736 (inactive) | -0.415 (inactive) | -1.35 (inactive) | -0.327 | 0.0953 | -0.261 | -0.0316 | 0.463 |
| CC1CC/C=C\[C@H]2OC34C=CCN(c5ccc(Cl)cc5)C(=O)[C@H]3N(CCO)C(=O)[C@]4(C)C2C(=O)O1 (stereo not given in full) | -0.642 | -0.901 (inactive) | 0.43 (inactive) | 0.87 (inactive) | -0.217 (inactive) | -0.561 | -0.128 | -0.433 | -1.01 | -0.317 |
| COc1cc2c(cc1OC)CN(C(=O)[C@H]1[C@@H]3C(=O)O[C@@H](c4ccccc4)[C@@H](c4ccccc4)N3[C@@H](c3ccc(O)cc3)[C@]13C(=O)Nc1ccc(C#CC4=CCCCC4)cc13)CC2 | 0.657 | -2.62 (inactive) | -0.693 (inactive) | -0.375 (inactive) | -0.267 (inactive) | 1.45 | 0.288 | 0.302 | 0.454 | 1.07 |
| CCCC#C[Si](O[C@H](CC)c1cn([C@H](CO)Cc2ccccc2)nn1)(C(C)C)C(C)C | 0.998 | -0.727 (inactive) | -0.259 (inactive) | -0.388 (inactive) | -0.0711 (inactive) | 0.949 | -0.128 | 0.402 | 0.511 | 0.482 |
| C=CCOC(=O)[C@@H]1[C@H]2C(=O)O[C@H](c3ccccc3)[C@H](c3ccccc3)N2[C@H](c2ccc(OCCOC(=O)[C@@H]3C[C@@H]4C(=O)N5CCC[C@H]5C(=O)N4[C@@H]3c3ccc(O)cc3)cc2)[C@@]12C(=O)Nc1ccc(I)cc12 | 0.0017 | -1.51 (inactive) | -1.72 (inactive) | -1.48 (inactive) | -1.75 (inactive) | 1.11 | -0.101 | 0.711 | 0.878 | 1.82 |
| [N-]=[N+]=NCc1ccccc1C[C@]1(C(=O)O)N=C(c2ccc(OCCCO)cc2)O[C@H]1c1ccccc1N=[N+]=[N-] | 0.92 | -2.37 (inactive) | -2.08 (inactive) | 0.218 (inactive) | 0.987 (inactive) | 0.954 | 0.199 | 2.01 | 1.39 | 0.237 |
| C=C[C@H](COC(C)=O)N(C(=O)OC(C)(C)C)S(=O)(=O)c1ccc(Br)cc1 | 0.77 | -0.121 (inactive) | -0.41 (inactive) | 0.652 (inactive) | 1.66 (inactive) | 0.304 | 0.898 | 0.446 | 0.31 | 0.457 |
| O=C1[C@H]2C=C(Br)[C@H](C[C@@H]2OCCCCO)[C@@]12CO2 | -0.0251 | 0.722 (inactive) | 0.56 (inactive) | 0.22 (inactive) | 0.533 (inactive) | 0.0247 | 0.104 | 0.411 | 0.53 | 0.31 |
| CCCCN1CC=CC23O[C@@H]4C=CCOC(=O)[C@@H]4[C@H]2C(=O)N(CCCCCO)[C@@H]3C1=O (stereo not given in full) | -0.103 | 0.445 (inactive) | -1.08 (inactive) | -0.761 (inactive) | -0.645 (inactive) | -1.32 | -0.0531 | -0.915 | 1.23 | 1.07 |
| CC(C)N1C(=O)c2ccccc2[C@](C)(C(=O)NCc2ccccc2)[C@@H]1c1ccc(CO)cc1 | -0.111 | -0.139 (inactive) | 0.261 (inactive) | 0.558 (inactive) | -0.074 (inactive) | -0.558 | -0.154 | 1.3 | -0.119 | -0.0391 |
| O=C1OCC=C[C@H]2OC34C=CCN(c5ccc6ccccc6c5)C(=O)[C@H]3N(CCCCCCO)C(=O)[C@@H]4[C@@H]12 (stereo not given in full) | -0.565 | 0.165 (inactive) | 3.31 (inactive) | 0.471 (inactive) | -0.0042 (inactive) | -0.719 | -0.018 | 1.62 | -1.69 | -0.749 |
